# High-throughput results: PubChem BioAssay, National Center for Advancing Translational Sciences (NCATS)
# hNpr1 antagonist – antagonists of human natriuretic peptide receptor Npr1. HEK293 hNpr1 GloSensor cGMP, ANP-stimulated luminescence. Potency, µM (top dose mostly 46.3 µM), without a hit: at the top dose activity change, negative = inhibition, hits mostly inhibitors. 76,000 compounds, 1.6% hits; calls by dose curve; further: nearly all actives have a fitted effect of over 60% in size
# Target sequence (P16066 whole entry, looked up): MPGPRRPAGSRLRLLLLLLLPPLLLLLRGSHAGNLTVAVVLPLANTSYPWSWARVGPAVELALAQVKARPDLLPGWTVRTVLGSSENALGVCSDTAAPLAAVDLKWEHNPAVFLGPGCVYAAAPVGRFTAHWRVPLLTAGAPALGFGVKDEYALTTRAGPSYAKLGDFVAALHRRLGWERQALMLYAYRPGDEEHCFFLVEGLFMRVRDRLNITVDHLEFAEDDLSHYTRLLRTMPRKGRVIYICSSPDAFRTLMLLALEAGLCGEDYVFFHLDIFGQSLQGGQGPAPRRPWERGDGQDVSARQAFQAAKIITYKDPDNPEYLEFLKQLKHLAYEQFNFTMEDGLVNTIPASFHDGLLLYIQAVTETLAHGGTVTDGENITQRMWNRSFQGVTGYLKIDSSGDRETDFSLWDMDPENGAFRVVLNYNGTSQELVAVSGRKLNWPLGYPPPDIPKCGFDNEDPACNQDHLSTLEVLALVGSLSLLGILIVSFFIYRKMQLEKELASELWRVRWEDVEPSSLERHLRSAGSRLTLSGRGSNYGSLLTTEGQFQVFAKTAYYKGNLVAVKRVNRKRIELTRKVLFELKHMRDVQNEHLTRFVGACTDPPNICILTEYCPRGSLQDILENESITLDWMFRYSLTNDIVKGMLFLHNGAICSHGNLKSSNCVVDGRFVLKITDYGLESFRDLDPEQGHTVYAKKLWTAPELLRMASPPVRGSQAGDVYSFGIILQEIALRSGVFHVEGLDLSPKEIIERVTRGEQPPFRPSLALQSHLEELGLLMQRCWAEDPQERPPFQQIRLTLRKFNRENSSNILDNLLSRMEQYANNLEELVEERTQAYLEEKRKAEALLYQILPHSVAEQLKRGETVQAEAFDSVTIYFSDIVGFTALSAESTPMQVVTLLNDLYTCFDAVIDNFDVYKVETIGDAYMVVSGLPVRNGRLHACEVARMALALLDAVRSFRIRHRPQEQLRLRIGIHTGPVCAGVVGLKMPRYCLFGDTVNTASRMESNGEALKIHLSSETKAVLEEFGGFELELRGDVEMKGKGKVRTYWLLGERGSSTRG
#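 HEK293 cells stably expressing human Npr1 and cGMP GloSensor pGS-40F, loaded 2 h with 2% GloSensor reagent, given compound 30 min at room temperature. Luminescence read before and 20 min after 0.1 nM hNppA.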
# Luciferase inh – Photinus pyralis luciferase inhibition | purified P. pyralis luciferase, luminescence, biochemical | 76,000 compounds, 2.5% hits | AID 1347043 | P08659 | Potency, µM (series often up to 115 µM), most hits filed as inhibitors; further: nearly all actives have a fitted effect of over 65% in size
#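 Cell-free enzyme assay, 10nM P. pyralis luciferase, luciferin and ATP each at 10uM. Inhibition profiled over a 6-point titration, read as luminescence.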
# 3T3 cytotox – cytotoxic compounds in NIH 3T3 cells; NIH 3T3 viability, CellTiter-Glo ATP luminescence, 48-72 h; Potency, µM (doses to about 96.7 µM), without a hit: at the top dose activity change, negative = cytotoxicity, most hits filed as inhibitors; 94,000 compounds, 4.3% hits; further: nearly all actives have a fitted effect of over 55% in size
#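 Cytotoxicity was measured by CellTiter-Glo ATP luminescence after 48 or 72 h compound exposure at 37 °C. Mouse NIH 3T3 fibroblasts were seeded at 400 cells/well and dosed by 23 nL pin transfer.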
# HEK cytotox – kills HEK 293 cells; HEK 293 viability, ATP luminescence (CellTiter-Glo), 48-72 h; Potency, µM (doses to about 115 µM), for inactives: at the top dose activity change, negative = cytotoxicity, hits mostly inhibitors; 94,000 compounds, 6.6% hits; AID 1345083; further: nearly all actives have a fitted effect of over 60% in size
#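 Cells seeded first (HEK 293, 250 cells/well), then compound added by pintool. Incubation ran 48 or 72 hr at 37 degree Celsius. CellTiter-Glo was added and luminescence imaged after 10 min at room temperature.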
# * = called active by the depositor; i = inactive; ? = inconclusive; nt = not tested or not shown; [ ] = another dose, or the depositor's remark. Most compounds without a hit are left out; they make up all but 11% or so of the library. Unless noted, the call rests on the fitted dose curve; in most records, active means well fitted curve in the direction sought with a large enough effect; inconclusive means small, poorly fitted or top-dose-only effect, or another doubt; inactive means no such curve, though single readings can be large; an effect the other way counts as inactive or inconclusive. On the % scale 0 is the no-effect control and ±100 the full control effect; potency means the concentration at half of the fitted maximal effect.
SMILES,hNpr1 antagonist,Luciferase inh,3T3 cytotox,HEK cytotox
O=C(NCc1cccc(Cl)c1)C1CCCN(Cc2cccc(-c3ccsc3)c2)C1 (stereo not drawn),nt,nt,40µM*,32µM*
O=c1n(-c2ccc([N+](=O)[O-])cc2)nc2n1CCN(Cc1ccc(OC(F)(F)F)cc1)C2,18µM*,i,?,35µM*
Cc1nn(-c2ccccc2)c2c1C(C1CC1)N(C1CCN(C(=O)c3cccc(Cl)c3)C1)C2=O (stereo not drawn),nt,nt,?,25µM*
COCCCn1c(=O)c(C(=O)Nc2cccc(Cl)c2)nc2cccnc21,nt,nt,-23%,?
CC[C@H]1CN(C(C)=O)CC[C@H]1CC(=O)Nc1nccs1,-20%[70.6 µM],i,100µM*,112µM*
Cc1cccc(C)c1-c1nnc2ccc(C(=O)N3CCN(C)CC3)cn12,nt,nt,-2%[138 µM],3%[172 µM]
O=C(NC1CCN(Cc2ccc(-c3ccsc3)cc2)C1)c1ccccc1 (stereo not drawn),nt,nt,?,45µM*
CCN1c2cc(C(=O)Nc3ccc(Cl)c(C)c3)ccc2C(=O)N2CCCCC21 (stereo not drawn),4%,i,?,16µM*
O=C1CCCCCN1C1CCN(Cc2cccc3ccccc23)CC1,2%[70.6 µM],i,79µM*,79µM*
COc1ccc2[nH]c3c(c2c1)CCNC31CCN(C(=O)c2cccs2)CC1,-21%,i,?,8.9µM*
Cn1cc(CN2C[C@@H](F)[C@@H](OCc3nc4ccccc4[nH]3)C2)c2ccccc21,-4%[70.6 µM],i,?,100µM*
CCn1nc(-c2cccc(-c3ccnn3C)c2)nc1N(C)C,-2%,i,-21%,79µM*
O=C(Nc1cccc2ccccc12)O[C@@H]1CO[C@H]2[C@@H]1OC[C@@H]2NC(=O)C1CCC1,-2%[70.6 µM],i,-6%[174 µM],-8%[172 µM]
CC1Oc2ccc(NC(=O)C3CCCC3)cc2CN(Cc2ccc(F)cc2)C1=O (stereo not drawn),-22%,i,25µM*,?
Cc1noc(C)c1[S+](=O)([O-])N1CCCC(C(=O)N2CCC(c3nc4ccncc4[nH]3)CC2)C1 (stereo not drawn),nt,nt,-24%,-16%
CCN1C(=O)C2CC3(CCN(Cc4cccc(OC)c4)CC3)CN2C1=O (stereo not drawn),nt,nt,-12%,?
COc1ccccc1CC(=O)N1CCCN(CCc2ccccc2)c2ccccc21,-11%,i,?,40µM*
O=C(Cc1ccccc1)Nc1cc(-c2ccncc2)nn1-c1ccccc1,nt,nt,-29%,?
COCCNC(=O)CC1=C2CCCCC2N(Cc2ccccc2)C1=O (stereo not drawn),nt,nt,-23%,-23%
COc1ccccc1-c1ccc2c(C(=O)NCc3ccc(F)cc3)nn(C)c2n1,nt,nt,-29%,-29%
Cc1cnc(C(=O)N2CC(Oc3ccccc3-c3nc(C4CC4)no3)C2)cn1,6%,i,-23%,?
CN1C[C@H](C(=O)Nc2ccncn2)C[C@H]1c1cccc(C(F)(F)F)c1,-8%[70.6 µM],i,?,?
O=C(Nc1ccc2c(c1)OCCO2)N1CCCC(c2nnnn2-c2ccccc2)C1 (stereo not drawn),nt,nt,-27%,?
COCCn1c(=O)c(C(=O)NCc2cccc(OC)c2)nc2cccnc21,nt,nt,-19%,-15%
COc1ccc(C(=O)N2CCOCC3(CN(Cc4cccc(Cl)c4)C3)C2)cc1OC,-2%[70.6 µM],i,?,45µM*
SMILES,hNpr1 antagonist,Luciferase inh,3T3 cytotox,HEK cytotox
CN(c1ccccc1)c1cc(=O)c2ccnc(-c3cccnc3)c2o1,7%[70.6 µM],i,18µM*,-28%[172 µM]
Cc1noc(C)c1-c1cnc(Nc2cccc(C(F)(F)F)c2)c2c1CCO2,-17%[70.6 µM],?,?,63µM*
CC(=O)Nc1ccc(CN2CCC3(CC2)CC(c2cccc(C(F)(F)F)c2)=NO3)cc1,-7%,i,35µM*,40µM*
O=C1CCC(CNS(=O)(=O)Cc2ccccc2F)CCN1Cc1ccccc1 (stereo not drawn),nt,nt,-25%,i
COc1ccc(C(=O)NC2CCCN(Cc3ccc(-c4cccc(OC)c4)cc3)C2)cc1 (stereo not drawn),nt,nt,-37%,35µM*
CC1CCN(c2ccc(-c3cccc(NC(=O)NC(C)C)c3)nn2)CC1,2.2µM*,0.25µM*,-17%,?
COc1cc(-c2ccnc3nc(Cc4ccc(F)cc4)nn23)cc(OC)c1OC,-17%,i,?,32µM*
Cc1ccc(C(=O)N2CCCC3(COc4ccccc4C(=O)N3)C2)cc1 (stereo not drawn),-15%[70.6 µM],i,?,63µM*
CC(NC(=O)c1csc(N2CCN(c3ccccc3F)CC2)n1)c1ccccc1 (stereo not drawn),3%,i,?,45µM*
CCc1ccc(NC(=O)Cn2c(-c3ccccc3)nc(C)c(CCO)c2=O)cc1,-25%,i,40µM*,40µM*
COc1cccc(CC(=O)N2CCC3(CC2)OC(=O)N(Cc2csc(C)n2)C3(C)c2ccccc2)c1 (stereo not drawn),-10%,i,7.1µM*,-40%
Cc1cccc(OCC(=O)Nc2cccc(-c3nnc4n3CCCC4)c2)c1,-17%,i,-29%,?
O=C(C1CCCN1C(=O)c1ccc(C(F)(F)F)cc1)N1CCC(c2nc3ncccc3[nH]2)CC1 (stereo not drawn),nt,nt,-13%,i
O=C(NCC1CN(C(=O)NCc2ccc(F)cc2)CC12CCCCC2)C1CC1 (stereo not drawn),nt,nt,-47%,-25%
Cn1nc(C(=O)NCc2cccnc2)c2c1CN(C(=O)CC1CCCCC1)C2,nt,nt,-29%,-27%
COc1ccccc1-c1ccc(CN2CC3CCC(C2)N3c2ccc(C(F)(F)F)cc2)cc1,nt,nt,-11%,-22%
COCCCNc1nc(-c2c(C)noc2C)cc2cc(CN(C)C)oc12,4%[70.6 µM],i,?,-29%[172 µM]
O=[S+]1([O-])NCC2(CCCN(CC3CC3)C2)Nc2ccccc21 (stereo not drawn),0%[70.6 µM],i,-25%[138 µM],-27%[172 µM]
O=C(c1ccccn1)N1CCN(c2ccc3nnc(-c4ccccc4)n3n2)CC1,nt,nt,?,-28%
Cc1ccc(CC(=O)N2CCCN(c3cc(-c4ccc(C)c(C)c4)[nH]n3)CC2)cc1,?,i,32µM*,32µM*
O=C1NCCCCCCN(Cc2cccc(F)c2)[C@H]2CCC[C@@H]12,-15%,i,?,79µM*
c1ccc2c(c1)CCN2c1nccnc1OC1CCNC1 (stereo not drawn),-12%,i,-13%,-35%
Cc1cc(C)cc(-c2ccc(CN3CCCC(NC(=O)Cc4ccccn4)C3)cc2)c1 (stereo not drawn),nt,nt,35µM*,?
O=C1NCCCCCN(C(=O)CC2CCCCC2)[C@@H]2C[C@@H](C(=O)N3CCc4ccccc4C3)C[C@H]12,-18%,i,?,?
